Shown are actives, neighbours in structure and some others; about 1.5% of the full set was active somewhere.
C1s inh = blocks human complement C1s protease activity. P09871. 0.16% of 62,000 active. purified C1s, fluorogenic AMC substrate, pooled mixtures. mean inhibition % of two 10-compound mixtures (hits give high values), % at 5 µM (by protocol);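 active = inhibition above 20% in each of the two 10-compound mixture wells holding the compound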;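 note: 0% = enzyme wells lacking compound mixture and 100% = no-enzyme blank wells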
Target sequence (P09871 16-437 limits assumed): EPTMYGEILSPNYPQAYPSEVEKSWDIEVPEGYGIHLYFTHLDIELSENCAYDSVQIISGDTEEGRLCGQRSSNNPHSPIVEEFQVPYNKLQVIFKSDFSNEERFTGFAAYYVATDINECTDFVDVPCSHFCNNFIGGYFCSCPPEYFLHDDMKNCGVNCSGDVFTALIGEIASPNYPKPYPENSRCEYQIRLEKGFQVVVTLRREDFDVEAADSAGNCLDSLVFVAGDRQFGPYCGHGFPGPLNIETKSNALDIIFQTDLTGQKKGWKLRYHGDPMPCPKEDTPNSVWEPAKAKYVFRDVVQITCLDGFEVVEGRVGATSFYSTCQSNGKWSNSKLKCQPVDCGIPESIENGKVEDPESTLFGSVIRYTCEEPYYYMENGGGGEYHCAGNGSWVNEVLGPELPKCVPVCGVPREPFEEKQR
Target sequence (P09871 438-688 limits assumed): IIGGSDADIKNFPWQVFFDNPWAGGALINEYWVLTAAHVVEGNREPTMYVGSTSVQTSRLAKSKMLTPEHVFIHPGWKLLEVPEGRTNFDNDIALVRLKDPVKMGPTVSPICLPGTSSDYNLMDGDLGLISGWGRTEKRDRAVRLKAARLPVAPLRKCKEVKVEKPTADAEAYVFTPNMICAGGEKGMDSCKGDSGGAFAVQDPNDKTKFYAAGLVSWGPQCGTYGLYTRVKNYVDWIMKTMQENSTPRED
FXIIa inh mix = inhibitors of human coagulation factor XIIa, pooled mixtures. 0.2% of 62,000 active. inhibition, % at 5 µM. AID 684. purified FXIIa, fluorogenic substrate;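 note: 0% = enzyme without compound and 100% = no enzyme blank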
SK-BR-3 tox 24h = SK-BR-3 proliferation inhibitors; 0.47% of 41,000 active; viability, % at 10 µM; AID 847; SK-BR-3 viability, CellTiter-Glo ATP luminescence, 24 h; hits give low values;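 active = viability at or below the median of all test compounds minus 3 SD, in both replicates if run twice, cut at about 45% in these data; inconclusive = duplicate replicates that disagree with each other; inactive = viability above that cutoff in every replicate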;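 note: 100% = median untreated cell wells and 0% = median positive control drug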
Cathepsin G inh = cathepsin G (human) inhibition; purified enzyme, AMC-tetrapeptide fluorescence, pooled mixtures; inhibition, % at 5 µM (by protocol); 0.2% of 62,000 active; AID 581;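 active = inhibition above 20% in each of the two mixture wells holding the compound; inactive = inhibition of 20% or less in either well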;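 note: 0% = enzyme control without mixture and 100% = blank lacking enzyme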
FXIa inh mix = blocks human factor XIa in pooled compound mixtures; P03951; purified FXIa, fluorogenic substrate; inhibition, % at 5 µM; 0.19% of 62,000 active;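 note: each value is inhibition by a whole ten-compound pool holding the compound; 0% = enzyme with no mixture and 100% = wells lacking enzyme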
Her2 expr inh = inhibitors of human Her2 kinase expression. SKBR-3 HER2 protein level, AlphaScreen, 18-24 h; hits give low values. 0.69% of 65,000 active. P04626. HER2 level % of control, % at 10 µM;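 active = HER2 level under 5% of the carrier-only control; inconclusive = no clear call, values can overlap the other calls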;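 note: 100% = DMSO carrier and 0% = 500 nM PU-H71 HSP90 inhibitor; lower value means stronger loss of Her2 protein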
The depositor's hits bear a star; ? = inconclusive; nt = no result given. Cut-off read from the data, not from the text of the source, unless noted: active = inhibition above about 20% (passing the limit was not always enough); inactive = the rest.

SMILES	C1s inh	FXIIa inh mix	SK-BR-3 tox 24h	Cathepsin G inh	FXIa inh mix	Her2 expr inh
COc1cc(Cn2c(-c3nonc3N)nc3ccccc32)ccc1C	0	0	35*	-2	0	34
COCCCN1C(=O)C(O)=C(C(C)=O)C1c1cccc(F)c1 (centres undefined)	-20	5	77	-5	5	-16*
COc1ccccc1C1NC(=O)NC(C)=C1C(=O)Nc1cccc(C)c1C (centres undefined)	12	7	nt	8	6	68
COc1cc2[nH]c(=O)n(CCC(=O)N3CCN(c4cc(Cl)ccc4C)CC3)c(=O)c2cc1OC	-3	1	8.5*	-2	1	-23*
CCOC(=O)N1CCN(CCC(=O)Nc2ccc(OC(F)(F)F)cc2)CC1	-16	2	37*	-3	-3	110
COc1ccc(-c2noc(CCC(=O)Nc3nc4ccccc4s3)n2)cc1	-20	0	nt	-7	5	100
CCCNC(=O)c1noc2c1CCc1ccccc1-2	8	1	nt	61*	10	80
C#CC(C)(CC)NC(=O)Cn1nnc(-c2ccc(S(C)(=O)=O)cc2)n1 (centres undefined)	11	0	71	9	13	80
CC(=O)c1sc2nc(-c3cccs3)cc(C(F)(F)F)c2c1N	-6	7	108	0	6	-2.8*
O=C1CC(NCc2ccncc2)C(=O)N1c1ccc(Cl)cc1 (centres undefined)	nt	nt	74	nt	nt	85
COCC(C)n1c(C)cc(C(=O)COC(=O)c2c(NC(C)=O)sc(C)c2C)c1C (centres undefined)	-8	7	nt	10	-4	-11*
COc1cc(C2NC(=O)NC(C)=C2C(=O)OC2CCCC(C)C2)ccc1O (centres undefined)	-13	0	nt	-12	7	111
O=C(CSc1nc2ccccc2o1)Nc1ccc(N2CCOCC2)c(Cl)c1	15	3	78	28	14	103
COC(=O)c1ccc(NC(=O)CSc2nnc(CNc3ccc(F)cc3)n2C)cc1	-8	4	84	7	3	50
CC(C)Cc1nc2oc3c(N4CCN(CCO)CC4)ncnc3c2c2c1CCCC2	-4	7	81	-13	4	-3.6*
CCn1nnnc1SCC(=O)Nc1cc(OC)cc(OC)c1	-4	6	90	1	6	100
CC(C)n1c(N2CCN(CC(=O)NCc3cccs3)CC2)nc2ccccc21	12	22	87	7	1	82
N#C/C(=C(/O)COC(=O)c1ccc2c(c1)OCCO2)c1nc2ccccc2[nH]1	-8	8	nt	-5	4	109
COC(=O)C1=C(N)Oc2cc(C)n(C)c(=O)c2C1c1ccc(Cl)c(Cl)c1 (centres undefined)	2	8	117	5	-1	3.3*
O=C(Nc1ccc(-n2cnnn2)cc1)C1CCC1	-21	20*	81	3	7	75
CCn1cnc2sc(C(=O)N(Cc3ccc(N(C)C)cc3)Cc3ccco3)c(C)c2c1=O	-5	-20	79	4	23*	54
O=c1oc(-c2ccco2)nc2ccccc12	48*	6	nt	74*	13	58
COc1ccccc1NC(=O)c1cc(S(=O)(=O)N2CCOCC2)ccc1Cl	39	32*	106	12	4	71
Cc1nnc(Sc2nc3c(c(=O)[nH]c(=O)n3C)n2Cc2ccccc2Cl)s1	3	4	nt	5	-5	94
CCCc1cc(=O)[nH]c(SCC(=O)c2c(N)n(C)c(=O)n(C)c2=O)n1	-9	2	34*	4	-6	81
SMILES	C1s inh	FXIIa inh mix	SK-BR-3 tox 24h	Cathepsin G inh	FXIa inh mix	Her2 expr inh
O=C(Cc1ccccc1)N1CCCC(c2nc(-c3cccs3)no2)C1 (centres undefined)	1	0	41*	-5	1	81
CCN(CCNS(=O)(=O)c1ccc2[nH]c(=O)sc2c1)c1ccccc1	-68	-2	nt	-8	-2	79
CCOC(=O)c1c(NC(=O)c2cccs2)sc2c1CC(C)(C)OC2	1	-20	73	6	21*	92
Cc1cccc(-c2c3c(=O)n(C)c(=O)n(C)c3c3cccnn23)c1	-56	-17	85	-12	-6	86
O=C(Cn1c(-c2ccccc2)noc1=O)NCc1ccccc1	6	-10	79	6	12	73
CCOC(=O)N1CCN(CC(=O)Nc2ccc(OC)cc2)CC1	12	16	nt	13	4	87
CCCCNC(=O)OCCNC(=O)NC	4	5	77	-3	5	-55*
O=C(NCc1cccs1)c1nc2c(nnn2Cc2ccccc2Cl)c(=O)[nH]1	-18	11	22*	-8	1	0.0*
CN1CC2(Cc3c1ccc1ccccc31)C(=O)OC(C)(C)OC2=O	-36	3	91	42*	-4	56
CC(O)c1cc2c(cc1NC(=O)c1cnn3c1NC(c1ccco1)CC3C(F)(F)F)OCO2 (centres undefined)	2	6	76	3	8	nt
CCCCOCCCNC(=O)N[C@H](C(=O)OC)C(C)C	12	3	95	10	7	77
Cc1cc(-c2ccccc2)nc(=O)[nH]1	-5	-29	89	14	2	-18*
CCCc1cc(C(=O)Cc2ccc(F)cc2)c(O)cc1O	nt	nt	16*	nt	nt	-12*
S=c1[nH]nc(COc2ccc(Cl)cc2)o1	0	1	99	5	6	102
COc1ccccc1C(=O)N1CCN(C(=O)c2ccncc2)CC1	6	-7	nt	1	5	77
COc1ccc(-n2cnnc2SCC(=O)c2cc(C)n(Cc3cccs3)c2C)cc1	0	12	nt	7	2	-21*
Cc1cc(C(=O)CSc2nnc(-c3cccs3)o2)c(C)n1-c1ccccc1	-8	3	nt	10	6	89
COc1ccccc1NC(=O)Cc1csc(N)n1	-4	0	104	-2	8	87
CCCn1c(NC(=O)c2ccco2)nc2ccccc21	8	-19	nt	8	7	0.7*
Nc1nnc(-c2cccnc2)s1	2	5	nt	3	6	83
CCOC(=O)Cc1c(C)c2ccc(N(CC)CC)cc2oc1=O	-75	-3	75	-10	-32	84
Cc1c(NC(=O)c2nn(C)c(=O)c3ccccc23)c(=O)n(-c2ccccc2)n1C	-1	-25	nt	-3	-2	96
Cn1c(C(C#N)C(=O)c2ccco2)nc2ccccc21 (centres undefined)	19	1	129	13	11	-12*
COc1ccc(CCNc2oc(COc3ccccc3F)nc2C#N)cc1	-11	6	103	-1	10	-30*
Cc1cccc2cc(C#N)c(NCCNS(=O)(=O)c3ccc4c(c3)OCCO4)nc12	-9	2	30*	0	9	105

Bioassay records as filed in PubChem.
